Measurements as given in PubChem BioAssay AID1259341 (Broad Institute, 2017).
The source made the active and inactive calls.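 How the source made its calls: active means activity change under -35% in any replicate well, with more than 20 beads read in that well; inactive means the rest.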

biological target: Caspase recruitment domain-containing protein 9 (Homo sapiens) + E3 ubiquitin-protein ligase TRIM62 (Homo sapiens) (UniProt Q9H257+Q9BVG3); assay: disruptors of CARD9-TRIM62 binding, primary screen, cell lysate, HEK293FT lysates, Luminex bead ELISA (AID 1259341); conditions: PE fluorescence, active compounds read low, concentration not given here;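 further: PE anti-Flag signal of Flag-CARD9 captured by myc-TRIM62 beads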
Sequence (Q9BVG3 whole entry, looked up, the tested form may be a part): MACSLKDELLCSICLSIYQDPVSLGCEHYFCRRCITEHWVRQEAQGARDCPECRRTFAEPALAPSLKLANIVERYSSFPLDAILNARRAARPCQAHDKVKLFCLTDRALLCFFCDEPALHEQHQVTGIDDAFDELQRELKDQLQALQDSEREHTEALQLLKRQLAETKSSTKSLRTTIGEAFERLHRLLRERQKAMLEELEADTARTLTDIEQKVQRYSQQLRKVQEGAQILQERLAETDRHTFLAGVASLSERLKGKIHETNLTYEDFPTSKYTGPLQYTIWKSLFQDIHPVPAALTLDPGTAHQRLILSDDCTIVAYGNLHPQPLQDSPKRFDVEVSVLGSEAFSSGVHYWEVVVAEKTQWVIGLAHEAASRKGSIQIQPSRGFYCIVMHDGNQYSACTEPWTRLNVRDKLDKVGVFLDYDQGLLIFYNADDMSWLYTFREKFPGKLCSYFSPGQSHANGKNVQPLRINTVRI
Sequence (Q9H257 whole entry, looked up, the tested form may be a part): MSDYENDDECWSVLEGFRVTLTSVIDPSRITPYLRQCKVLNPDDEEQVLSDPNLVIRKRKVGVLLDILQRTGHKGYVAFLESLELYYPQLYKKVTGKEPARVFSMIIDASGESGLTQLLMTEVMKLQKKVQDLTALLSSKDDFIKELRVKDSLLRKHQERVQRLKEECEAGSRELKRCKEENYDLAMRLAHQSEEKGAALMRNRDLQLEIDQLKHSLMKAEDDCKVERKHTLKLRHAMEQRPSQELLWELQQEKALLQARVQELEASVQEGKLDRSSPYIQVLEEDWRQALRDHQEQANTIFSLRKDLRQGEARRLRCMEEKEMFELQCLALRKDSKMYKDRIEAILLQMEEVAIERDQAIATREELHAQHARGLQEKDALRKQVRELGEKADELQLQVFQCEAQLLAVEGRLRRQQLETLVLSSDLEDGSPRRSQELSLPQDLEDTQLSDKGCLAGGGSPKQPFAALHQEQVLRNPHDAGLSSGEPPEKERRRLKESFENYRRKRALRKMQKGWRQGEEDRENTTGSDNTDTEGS

Activity change, negative = inhibition, inactive:
C[C@H](CO)N1C[C@H](C)[C@@H](CN(C)CC2CCCCC2)OCCCC[C@H](C)Oc2ccc(NS(=O)(=O)c3ccc(Cl)cc3)cc2C1=O 8.08%
CS(=O)(=O)N1CCN(c2ccc([N+](=O)[O-])c(SCc3ccco3)c2)CC1 -5.97%
CCCN1CCc2nc(SCc3nc(-c4ccc(OC)cc4OC)oc3C)[nH]c(=O)c2C1 -0.271%
O=C(CCCN1C(=O)NC2(CCCC2)C1=O)Nc1ccc(F)cc1 23.8%
Nc1ccccc1Sc1nccc(C(F)(F)F)n1 3.66%
C[C@H](CO)N1C[C@H](C)[C@@H](CN(C)C(=O)C2CCCCC2)OCCCC[C@H](C)Oc2ccc(NS(=O)(=O)c3ccccc3)cc2C1=O 6.21%
CN1C(=O)C(c2ccccc2[N+](=O)[O-])C(=O)c2ccccc21 (stereo unspecified) 3.98%
O=C(NCc1ccco1)[C@@H]1CSC2c3ccccc3C(=O)N21 (stereo partly specified) -0.672%
O=C(O)c1cc(-c2ccc(-c3ccc(F)cc3)o2)nc2ccccc12 -7.53%
C[C@H](CO)N1C[C@H](C)[C@@H](CN(C)C(=O)C2CCCCC2)OCCCC[C@H](C)Oc2ccc(NS(=O)(=O)c3ccc(Cl)cc3)cc2C1=O 8.52%
Cc1ccc(S(=O)(=O)Nc2ccc3c(c2)C(=O)N([C@H](C)CO)C[C@H](C)[C@@H](CN(C)C(=O)C2CCCCC2)OCCCC[C@H](C)O3)cc1 6.06%
N#Cc1c(NC(=O)CSc2nc3ccccc3o2)sc2c1CCC2 2.26%
CC(C)C(CC(=O)NCc1ccco1)c1ccco1 (stereo unspecified) -8.54%
O=C(Nc1nnc(-c2ccco2)s1)c1ccccc1 1.07%
O=[N+]([O-])c1c(NCCCO)cc(SCc2ccco2)c2nonc12 15.3%
C[C@H](CO)N1C[C@H](C)[C@@H](CN(C)CC2CCCCC2)OCCCC[C@H](C)Oc2ccc(NS(=O)(=O)c3ccc(F)cc3)cc2C1=O -12.1%
O=C(Nc1ccc(OCC(=O)N2CCOCC2)cc1)c1cncc(Br)c1 -1.75%
Cc1nc(C)c(C(=O)Nc2ncc([N+](=O)[O-])s2)o1 -6.18%
NC(=O)C1(N2CCCCC2)CCN(c2ccc(NC(=O)c3ccccc3F)cc2C(=O)O)CC1 -30%
O=S(=O)(c1ccccc1)N1CC2CN(Cc3ccc(O)cc3)C2C1 (stereo unspecified) -21%
CS(=O)(=O)c1ccc2ccn(O)c2c1 -9.61%
COc1ccc(F)c(CN2C[C@H]3CC[C@@H]2CN(Cc2cscn2)C3)c1 -3.76%
CCOc1ccc(CNc2nc(-c3nnc(-c4ccc(F)cc4)o3)nc3ccccc23)cc1 14.1%
O=C1c2ccccc2S(=O)(=O)N1Cc1cccc(S(=O)(=O)N2CCOCC2)c1 5.11%
COc1ccc(S(=O)(=O)Nc2ccc3c(c2)C(=O)N([C@H](C)CO)C[C@H](C)[C@@H](CN(C)CC2CCCCC2)OCCCC[C@H](C)O3)cc1 5.92%
O=C(O)c1ccccc1/C=N/NC(=O)c1cc(-c2ccco2)nc2ccccc12 -9.37%
O=C(NCC1CCCO1)c1cc(-c2ccco2)nc2ccccc12 (stereo unspecified) -3.93%
COc1ccc(N2Cc3cccc(C(=O)NC(C)CCc4ccco4)c3C2=O)cc1 (stereo unspecified) 0.962%
Cc1ccc(C(=O)Nc2ccc(N3CCC(C(N)=O)(N4CCCCC4)CC3)c(C(=O)O)c2)cc1 -42.4%
CCNc1ncc(C(=O)NCCc2nc3c(s2)CCCC3)cn1 -3.32%
Cc1ccc(-c2nc(C)sc2CC(=O)NCc2ccco2)cc1 -1.34%
CC(=O)c1cccc(OCC(=O)N(C)CC(=O)NCc2ccco2)c1 -22.5%
N#Cc1c(N)oc(-c2ccco2)c1-c1ccco1 -6.71%
O=C(Nc1nc(-c2ccco2)c(-c2ccco2)s1)c1ccco1 -9.14%
CCCN1CCCn2nc(CNC(=O)[C@H]3CC[C@@H](N)C3)cc2C1 -7.32%
Cc1cc(C(=O)Nc2nc3c(s2)CCc2ccccc2-3)no1 3.92%
